Assay results published in PubChem BioAssay (NCATS).
Values without a mark were called inactive. Inconclusive results are not listed. Activity calls are given as the source filed them. Unless noted, the call rests on the fitted dose curve; in most records, active means well fitted curve in either direction with a large enough effect (not every such curve was filed as active); inconclusive means small, poorly fitted or top-dose-only effect, or another doubt; inactive means flat fitted curve, though single readings scatter.

Tests used:
[1] = biological target: Lysosomal acid glucosylceramidase (Homo sapiens) (UniProt P04062); assay: Glucocerebrosidase-p2 (AID 348; in the data active means potency below about 10 µM; further: potency means the concentration at half of the fitted maximal effect); settings: purified GBA, blue fluorogenic substrate, 40 min
Method in brief: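 Normal human glucocerebrosidase (0.2 nM) with blue fluorogenic substrate (80 uM final) in citrate/phosphate pH 5.9 with 10mM sodium taurocholate, 0.01% tween-20; 40 min RT, NaOH/glycine stop; fluorescence Ex 365/Em 440; AC50 from a titration from 0.6 nM upwards.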

[2] = AP1 Signaling Pathway (AID 357); settings: ME-180 AP-1-bla reporter, EGF-induced, beta-lactamase ratio, 5 h; at 7.69 µM (top of the series) unless noted;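 further: ME-180 reporter cells stimulated with EGF at its EC50 level; on the % scale 0 is the no-effect control and ±100 the full control effect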
Method in brief: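 Modulation of EGF-driven AP-1 transcription was assessed with a beta-lactamase reporter in ME-180 cells. Compound and EC50 EGF were co-incubated 5 hours at 37 °C before 2.5-hour CCF4 loading at room temperature and dual-emission reading.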

[3] = biological target: Cytochrome P450 1A2 (Homo sapiens) (UniProt P05177); assay: p450-cyp1a2 (AID 410; calls by dose curve; further: potency means the concentration at half of the fitted maximal effect;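 on activity change, negative = inhibition: -100% = full effect of reference inhibitor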); settings: recombinant CYP1A2, luciferin-ME demethylation, luminescence; series mostly up to 57 µM
Method in brief: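 20nM CYP1A2, 100uM Luciferin-ME (=Km), 100mM KPO4; cpd 10 min RT; +NADPH regen, 60 min RT; stop/detect 20 min; luminescence. Normalized to furafylline 57 uM = full inhibition.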

[4] = NFAT Signaling Pathway (AID 444); settings: Jurkat NFAT-bla M1, carbachol, beta-lactamase ratio, 5 h; at 7.69 µM (top of the series) unless noted;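 further: carbachol stimulus at about its EC50 of 1 µM final; on the % scale 0 is the no-effect control and ±100 the full control effect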
Method in brief: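 Jurkat cells carrying an NFAT-driven β-lactamase reporter and co-transfected muscarinic M1 receptor were treated with compound plus carbachol (1 uM final, an EC50 level) for 5 h at 37 °C. CCF4 loading followed for 1 h at RT; 460/530 nm ratio gave %activity.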

[5] = Stat Signaling Pathway (AID 446); settings: ME-180 SIE beta-lactamase reporter, IL-6 stimulated, 5 h; at 7.69 µM (top of the series) unless noted;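 further: ME-180 cervical cancer cells given 40 pM IL-6 alongside compound; SIE-controlled beta-lactamase reporter measured as 460/530 nm FRET emission ratio; on the % scale 0 is the no-effect control and ±100 the full control effect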
Method in brief: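 FRET read-out (405 nm excitation, 460/530 nm emission) of a beta-lactamase reporter under a STAT-inducible element in ME-180 cervical carcinoma cells. Cells with compound receive 40 pM IL-6 for 5 h. Values are normalised to AC90 stimulation and AC90 JAK-inhibitor controls.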

[6] = biological target: Glucocorticoid receptor (Homo sapiens) (UniProt P04150); assay: GR-EFC Redistribution (AID 451; calls by dose curve; further: potency means the concentration at half of the fitted maximal effect); settings: CHO-K1 GR-EFC translocation, beta-gal luminescence, 2 h
Method in brief: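 CHO-K1 cells stably expressing nuclear-localized β-gal enzyme acceptor and GR fused C-terminally to the enzyme donor fragment; ligand-driven nuclear translocation restores β-gal by complementation. Compounds titrated up to 46 uM final, 2 h at 37 °C; luminescence read.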

[7] = biological target: Mitogen-activated protein kinase 10 (Mus musculus) (UniProt Q61831); assay: JNK3 AlphaScreen Assay (AID 530); settings: JNK3 lysate, c-Jun phosphorylation; series mostly up to 57.1 µM;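 further: kinase came from lysate of stimulated human HepG2 cells; signal reports phosphorylation of biotinylated GST-cJun 1-79 at Ser73 with 10 µM ATP; on the % scale 0 is the no-effect control and ±100 the full control effect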
Method in brief: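 Biotinylated GST-cJun(1-79) served as substrate for JNK3 in HepG2 lysates stimulated with IL-1beta and TNF-alpha. ATP was 10 uM final, pH 7.6. Ser73 phosphorylation was quantified by AlphaScreen (680 nm excitation).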

[8] = biological target: 3',5'-cyclic-AMP phosphodiesterase 4B (Homo sapiens) (UniProt Q07343); assay: qHTS Assay for Inhibitors of PDE-IV (AID 607; active means well fitted activation curve with a large enough effect in the main read-out, with a control signal flat, not every such curve was filed as active; further: % of control where 0% means no effect); settings: HEK293 ACTOne CNG channel cells, membrane potential fluorescence; series mostly up to 22.9 µM
Method in brief: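 Cell-based read-out of cAMP via a modified cyclic nucleotide-gated channel and membrane potential dye (535/590 nm) in HEK293 cells expressing PDE4 endogenously. Compounds tested up to 22.9 uM final; 100 uM RO 20-1724 reference.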

[9] = Primary qHTS for small molecule stabilizers of the endoplasmic reticulum resident proteome: Secreted ER Calcium Modulated Protein (SERCaMP) assay (AID 1508630; active means well fitted curve in the direction sought with a large enough effect; an effect the other way counts as inactive or inconclusive; further: on the % scale 0 is the no-effect control and ±100 the full control effect); settings: SH-SY5Y GLuc-SERCaMP (Gaussia luciferase released on ER calcium loss) secretion, thapsigargin, luminescence; series mostly up to 38.4 µM
Method in brief: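 The SH-SY5Y reporter protocol was run at 3 concentrations up to 38.3 uM (primary) or 11 concentrations (follow-up): 16 h compound, 100 nM thapsigargin for 4 h, then extracellular luciferase luminescence.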

[10] = biological target: Cytochrome P450 2C9 (Homo sapiens) (UniProt P11712); assay: qHTS Assay for Inhibitors and Substrates of Cytochrome P450 2C9 (AID 883; active means well fitted curve in the direction sought with a large enough effect; an effect the other way counts as inactive or inconclusive; further: on the % scale 0 is the no-effect control and ±100 the full control effect; nearly all actives have a fitted effect of over 60% in size); settings: recombinant CYP2C9, luciferin-H luminescence, 60 min; series mostly up to 57.1 µM
Method in brief: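 Human CYP2C9 (10nM) hydroxylated Luciferin-H (100uM, at its KM) to luciferin in 25mM KPO4. Compound was preincubated 10 min at 37C, then NADPH regeneration started a 60 min reaction at 37C. Luminescence was read after detection reagent, normalized to 57uM sulphaphenazole.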

[11] = biological target: Cytochrome P450 3A4 (Homo sapiens) (UniProt P08684); assay: qHTS Assay for Inhibitors and Substrates of Cytochrome P450 3A4 (AID 884; active means well fitted curve in the direction sought with a large enough effect; an effect the other way counts as inactive or inconclusive; further: on the % scale 0 is the no-effect control and ±100 the full control effect; nearly all actives have a fitted effect of over 50% in size); settings: recombinant CYP3A4, Luciferin-PPXE luminescence; series mostly up to 57.1 µM
Method in brief: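 Luminescent readout of luciferin produced by CYP3A4 (20 nM) dealkylation of Luciferin-PPXE, 25 uM (its KM). NADPH-driven reaction ran 60 min at RT after 10 min compound preincubation; data scaled to 57 uM ketoconazole as 100% inhibition.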

[12] = biological target: Cytochrome P450 2C19 (Homo sapiens) (UniProt P33261); assay: qHTS Assay for Inhibitors and Substrates of Cytochrome P450 2C19 (AID 899; active means well fitted curve in the direction sought with a large enough effect; an effect the other way counts as inactive or inconclusive; further: on the % scale 0 is the no-effect control and ±100 the full control effect; nearly all actives have a fitted effect of over 60% in size); settings: recombinant CYP2C19, luciferin-H EGE luminescence; series mostly up to 57.1 µM
Method in brief: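 Human CYP2C19 (5nM) with Luciferin-H EGE at 10uM (its KM) in 50mM KPO4 was preincubated with compound for 10 min at 37C. NADPH regeneration started a 60 min 37C reaction. Luciferin was read by luminescence, normalized to 57uM ketoconazole.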

[13] = biological target: Cytochrome P450 2D6 (Homo sapiens) (UniProt P10635); assay: qHTS Assay for Inhibitors and Substrates of Cytochrome P450 2D6 (AID 891; active means well fitted curve in the direction sought with a large enough effect; an effect the other way counts as inactive or inconclusive;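 further: luciferin methyl ether substrate demethylated by CYP2D6 with NADPH regeneration; on the % scale 0 is the no-effect control and ±100 the full control effect; nearly all actives have a fitted effect of over 60% in size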); settings: recombinant CYP2D6, luciferin-ME EGE luminescence; series mostly up to 57.1 µM
Method in brief: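 Luminescent read-out of luciferin formed by 5 nM human CYP2D6 demethylating 30 uM Luciferin-ME EGE (Km level) over 60 min at room temperature after NADPH regeneration addition. Data normalized to full inhibition by 1.43 uM quinidine.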

[14] = biological target: Cytochrome P450 3A4 (Homo sapiens) (UniProt P08684); assay: qHTS Assay for Activators of Cytochrome P450 3A4 (AID 885; active means well fitted curve in the direction sought with a large enough effect; an effect the other way counts as inactive or inconclusive; further: nearly all actives have a fitted effect of over 65% in size); settings: recombinant CYP3A4, Luciferin-PPXE luminescence, 60 min; series mostly up to 57.1 µM
Method in brief: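 Luminescent readout of luciferin formed from 25 uM Luciferin-PPXE (KM level) by 20 nM CYP3A4 in 200 mM KPO4, with 60 min NADPH-driven reaction at room temperature after 10 min compound exposure. Ketoconazole (57 uM) defined 100% inhibition.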

[15] = qHTS Assay for Identification of Small Molecule Agonists for Hypoxia Response Element Signaling Pathway (AID 914; active means well fitted activation curve with a large enough effect in the signal ratio, with a control signal flat, not every such curve was filed as active; the % refers to the signal ratio; further: % of control where 0% means no effect); settings: ME-180 (cervical carcinoma) HRE-bla reporter, beta-lactamase ratio, CoCl2, 17 h; activation: stronger effect = higher value
Method in brief: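 Read-out: CCF4 FRET ratio of 460nm to 530nm emission (excitation 405nm) after 2.5 hours at room temperature, taken from HRE-bla ME-180 cells that had been exposed to compound and EC50 CoCl2 for 17 hours.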

[16] = biological target: Glucocorticoid receptor (Homo sapiens) (UniProt P04150); assay: GR-GFP Redistribution (AID 450;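 active means compounds whose dose series gives a full or clear partial fitted curve of increased nuclear translocation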; further: potency means the concentration at half of the fitted maximal effect); settings: U2OS GR-GFP nuclear translocation, laser cytometry, 2 h

Sequence of Glucocorticoid receptor (Homo sapiens) (P04150 whole entry, looked up, the tested form may be a part): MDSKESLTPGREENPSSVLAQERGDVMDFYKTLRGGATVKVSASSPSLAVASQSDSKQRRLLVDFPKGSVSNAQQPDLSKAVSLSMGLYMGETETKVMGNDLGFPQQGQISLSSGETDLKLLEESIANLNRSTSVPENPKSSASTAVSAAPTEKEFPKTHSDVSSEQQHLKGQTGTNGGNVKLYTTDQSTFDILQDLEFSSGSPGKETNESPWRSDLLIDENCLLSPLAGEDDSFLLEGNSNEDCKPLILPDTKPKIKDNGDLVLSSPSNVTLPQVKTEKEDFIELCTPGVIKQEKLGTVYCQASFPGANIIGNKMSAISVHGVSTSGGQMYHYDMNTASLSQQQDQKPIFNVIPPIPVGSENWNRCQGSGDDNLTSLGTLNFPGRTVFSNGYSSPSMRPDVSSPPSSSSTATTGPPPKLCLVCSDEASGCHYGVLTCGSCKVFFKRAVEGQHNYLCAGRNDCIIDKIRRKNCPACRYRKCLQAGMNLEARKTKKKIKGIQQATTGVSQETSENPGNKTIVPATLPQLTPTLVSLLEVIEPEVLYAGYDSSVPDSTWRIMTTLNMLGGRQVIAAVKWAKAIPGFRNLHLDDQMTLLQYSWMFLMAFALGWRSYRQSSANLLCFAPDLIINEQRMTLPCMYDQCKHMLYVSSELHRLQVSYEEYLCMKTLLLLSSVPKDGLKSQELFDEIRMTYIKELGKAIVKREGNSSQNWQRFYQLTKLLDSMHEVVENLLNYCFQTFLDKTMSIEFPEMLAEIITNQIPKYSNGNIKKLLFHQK
Sequence of Cytochrome P450 2C9 (Homo sapiens) (P11712 whole entry, looked up): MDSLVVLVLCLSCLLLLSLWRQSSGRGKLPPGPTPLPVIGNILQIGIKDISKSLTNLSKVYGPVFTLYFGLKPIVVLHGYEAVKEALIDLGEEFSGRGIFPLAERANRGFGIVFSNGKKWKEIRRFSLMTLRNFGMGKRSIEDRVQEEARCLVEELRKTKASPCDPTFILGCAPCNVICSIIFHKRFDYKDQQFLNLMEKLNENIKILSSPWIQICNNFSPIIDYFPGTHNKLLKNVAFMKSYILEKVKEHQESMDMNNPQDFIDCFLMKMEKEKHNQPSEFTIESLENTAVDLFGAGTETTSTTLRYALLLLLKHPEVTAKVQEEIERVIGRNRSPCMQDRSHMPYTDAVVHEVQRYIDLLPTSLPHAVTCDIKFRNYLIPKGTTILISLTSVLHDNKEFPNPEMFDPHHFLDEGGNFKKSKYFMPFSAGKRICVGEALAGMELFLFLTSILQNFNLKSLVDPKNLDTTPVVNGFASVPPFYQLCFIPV
Sequence of Cytochrome P450 3A4 (Homo sapiens) (P08684 whole entry, looked up): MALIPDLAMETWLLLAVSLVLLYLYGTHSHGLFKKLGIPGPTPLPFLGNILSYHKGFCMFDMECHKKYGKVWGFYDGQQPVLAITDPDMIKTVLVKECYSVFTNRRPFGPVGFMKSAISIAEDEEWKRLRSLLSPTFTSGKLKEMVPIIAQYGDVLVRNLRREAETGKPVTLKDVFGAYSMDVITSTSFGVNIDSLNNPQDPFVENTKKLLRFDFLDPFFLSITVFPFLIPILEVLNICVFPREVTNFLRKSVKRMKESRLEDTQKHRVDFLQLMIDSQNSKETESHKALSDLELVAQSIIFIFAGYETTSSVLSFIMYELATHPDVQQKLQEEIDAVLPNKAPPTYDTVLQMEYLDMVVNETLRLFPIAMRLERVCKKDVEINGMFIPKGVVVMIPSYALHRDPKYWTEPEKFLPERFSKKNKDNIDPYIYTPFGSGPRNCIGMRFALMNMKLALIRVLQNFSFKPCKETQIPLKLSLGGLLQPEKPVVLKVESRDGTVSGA
Sequence of Cytochrome P450 2C19 (Homo sapiens) (P33261 whole entry, looked up): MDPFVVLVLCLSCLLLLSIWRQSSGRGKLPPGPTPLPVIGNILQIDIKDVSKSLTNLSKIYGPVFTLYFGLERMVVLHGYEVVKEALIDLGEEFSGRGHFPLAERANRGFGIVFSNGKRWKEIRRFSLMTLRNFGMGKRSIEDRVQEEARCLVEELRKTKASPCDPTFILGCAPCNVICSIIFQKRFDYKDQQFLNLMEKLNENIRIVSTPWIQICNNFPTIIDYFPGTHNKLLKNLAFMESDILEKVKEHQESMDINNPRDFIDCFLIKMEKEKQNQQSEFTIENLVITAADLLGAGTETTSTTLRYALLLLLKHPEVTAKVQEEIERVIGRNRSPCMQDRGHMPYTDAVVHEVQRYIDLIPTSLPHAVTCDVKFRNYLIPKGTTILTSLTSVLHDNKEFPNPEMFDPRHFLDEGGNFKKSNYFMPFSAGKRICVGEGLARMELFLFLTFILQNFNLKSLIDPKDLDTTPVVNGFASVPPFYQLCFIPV
Sequence of Cytochrome P450 1A2 (Homo sapiens) (P05177 whole entry, looked up): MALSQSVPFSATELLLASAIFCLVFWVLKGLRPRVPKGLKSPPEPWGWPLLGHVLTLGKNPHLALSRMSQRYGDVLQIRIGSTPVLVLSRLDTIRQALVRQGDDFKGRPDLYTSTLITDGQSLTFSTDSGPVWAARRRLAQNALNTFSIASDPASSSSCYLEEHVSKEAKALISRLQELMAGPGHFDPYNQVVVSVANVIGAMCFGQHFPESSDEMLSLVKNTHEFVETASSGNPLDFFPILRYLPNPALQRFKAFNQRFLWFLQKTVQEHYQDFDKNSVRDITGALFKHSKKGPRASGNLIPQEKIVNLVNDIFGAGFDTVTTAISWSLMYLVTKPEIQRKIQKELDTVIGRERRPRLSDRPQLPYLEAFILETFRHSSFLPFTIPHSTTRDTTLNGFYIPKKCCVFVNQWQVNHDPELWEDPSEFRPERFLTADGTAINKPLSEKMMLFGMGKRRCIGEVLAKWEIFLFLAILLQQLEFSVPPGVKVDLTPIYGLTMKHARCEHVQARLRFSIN
Sequence of 3',5'-cyclic-AMP phosphodiesterase 4B (Homo sapiens) (Q07343 whole entry, looked up): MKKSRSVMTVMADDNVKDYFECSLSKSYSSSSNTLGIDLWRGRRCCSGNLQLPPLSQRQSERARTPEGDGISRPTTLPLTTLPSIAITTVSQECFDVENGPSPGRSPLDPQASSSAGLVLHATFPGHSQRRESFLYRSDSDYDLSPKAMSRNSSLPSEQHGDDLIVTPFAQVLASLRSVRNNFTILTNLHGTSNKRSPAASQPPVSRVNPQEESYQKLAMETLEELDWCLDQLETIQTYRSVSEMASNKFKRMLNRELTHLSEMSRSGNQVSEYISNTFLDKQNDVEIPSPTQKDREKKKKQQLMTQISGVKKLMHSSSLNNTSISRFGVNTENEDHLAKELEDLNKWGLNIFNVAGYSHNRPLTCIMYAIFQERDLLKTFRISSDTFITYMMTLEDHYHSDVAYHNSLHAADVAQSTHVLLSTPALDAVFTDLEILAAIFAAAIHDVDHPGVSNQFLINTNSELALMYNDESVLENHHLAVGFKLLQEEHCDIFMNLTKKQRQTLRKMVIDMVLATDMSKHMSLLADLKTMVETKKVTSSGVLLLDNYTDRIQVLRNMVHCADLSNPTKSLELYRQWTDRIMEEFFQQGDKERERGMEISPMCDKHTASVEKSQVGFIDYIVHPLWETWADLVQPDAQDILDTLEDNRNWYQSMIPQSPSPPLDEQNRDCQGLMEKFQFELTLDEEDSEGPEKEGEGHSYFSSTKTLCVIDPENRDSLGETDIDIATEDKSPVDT
Sequence of Lysosomal acid glucosylceramidase (Homo sapiens) (P04062 whole entry, looked up): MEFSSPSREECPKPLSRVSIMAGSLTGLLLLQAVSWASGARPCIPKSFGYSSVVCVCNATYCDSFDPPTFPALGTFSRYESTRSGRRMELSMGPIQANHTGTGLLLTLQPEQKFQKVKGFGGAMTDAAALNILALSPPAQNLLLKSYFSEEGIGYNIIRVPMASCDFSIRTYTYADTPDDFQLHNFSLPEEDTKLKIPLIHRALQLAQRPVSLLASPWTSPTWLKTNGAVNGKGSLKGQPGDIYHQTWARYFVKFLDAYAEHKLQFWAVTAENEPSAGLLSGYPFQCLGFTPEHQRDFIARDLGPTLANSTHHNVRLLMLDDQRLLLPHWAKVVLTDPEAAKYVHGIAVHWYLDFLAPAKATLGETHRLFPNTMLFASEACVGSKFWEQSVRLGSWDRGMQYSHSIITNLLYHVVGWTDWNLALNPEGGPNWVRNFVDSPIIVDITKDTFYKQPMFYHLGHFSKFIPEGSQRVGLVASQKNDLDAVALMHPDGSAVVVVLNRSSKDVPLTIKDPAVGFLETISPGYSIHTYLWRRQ
Sequence of Cytochrome P450 2D6 (Homo sapiens) (P10635 whole entry, looked up): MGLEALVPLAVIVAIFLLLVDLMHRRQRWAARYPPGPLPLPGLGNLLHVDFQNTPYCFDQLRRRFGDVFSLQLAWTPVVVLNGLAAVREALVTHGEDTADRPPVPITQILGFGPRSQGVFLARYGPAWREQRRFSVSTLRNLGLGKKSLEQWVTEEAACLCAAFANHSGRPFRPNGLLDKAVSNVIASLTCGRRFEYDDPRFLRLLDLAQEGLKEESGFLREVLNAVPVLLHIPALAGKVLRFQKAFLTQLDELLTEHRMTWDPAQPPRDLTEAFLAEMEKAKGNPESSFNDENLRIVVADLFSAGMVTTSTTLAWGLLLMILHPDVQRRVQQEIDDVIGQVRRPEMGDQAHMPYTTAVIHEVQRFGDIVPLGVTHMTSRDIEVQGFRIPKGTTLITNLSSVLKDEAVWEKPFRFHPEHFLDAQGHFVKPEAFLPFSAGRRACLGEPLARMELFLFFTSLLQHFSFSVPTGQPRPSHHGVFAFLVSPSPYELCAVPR

| Compound | Potency [1] | activity change, negative = inhibition [2] | Potency [3] | activity change, negative = inhibition [4] | activity, negative = inhibition [5] | Potency [6] | Potency [7] | Potency [8] | outcome [9] | Potency [10] | Potency [11] | Potency [12] | Potency [13] | Potency [14] | activation [15] | Potency [16] |
| --- | --- | --- | --- | --- | --- | --- | --- | --- | --- | --- | --- | --- | --- | --- | --- | --- |
| COCC(=O)N1CCC2(CCCN(C(=O)Nc3ccccc3)C2)CC1 | > 11.4 µM | -1.58% | inactive | 13.8% | 3.14% | > 46 µM | inactive | inactive | inactive | – | – | – | – | – | – | – |
| N#Cc1cccc(NC(=O)N2CC[C@@]3(CCCN(C(=O)c4cc(C(F)(F)F)cc(C(F)(F)F)c4)C3)C2)c1 | > 11.4 µM | 3.48% | inactive | 5.16% | -10.2% | > 46 µM | inactive | inactive | inactive | inactive | inactive | inactive | – | – | – | – |
| Cn1cccc1C(=O)N1CCC2(CCCN(c3ncccn3)C2)CC1 | > 11.4 µM | 7.97% | inactive | 2.93% | -5.18% | > 46 µM | inactive | inactive | inactive | inactive | – | inactive | inactive | – | – | – |
| Cn1cccc1C(=O)N1CCC2(CC1)CCN(c1ncccn1)CC2 | > 11.4 µM | 0.908% | inactive | 5.08% | -4.72% | > 46 µM | inactive | inactive | inactive | – | inactive | – | – | – | – | – |
| CS(=O)(=O)N1CCC2(CCCN(c3ncccn3)C2)CC1 | > 11.4 µM | 1.67% | 15.8 µM (active) | 2.98% | -8.29% | > 46 µM | inactive | inactive | inactive | – | – | – | – | – | – | – |
| COc1ccc(NC(=O)N2CC[C@@]3(CCCN(C(=O)c4c(C)noc4C)C3)C2)cc1 | > 11.4 µM | -9.74% | inactive | -10.6% | -10.2% | > 46 µM | inactive | inactive | inactive | inactive | – | – | – | inactive | -0.633% | – |
| O=C(Nc1ccccc1)N1CC2(CCN(C(=O)c3cnccn3)CC2)C1 | > 11.4 µM | -11.2% | 20 µM (active) | 4.45% | 2.96% | > 46 µM | inactive | inactive | inactive | – | – | – | – | – | – | – |
| COc1ccc(NC(=O)N2CCC3(CC2)CCN(C(=O)c2ccco2)CC3)cc1 | > 11.4 µM | -4.61% | 20 µM (active) | 3.53% | -1.71% | > 46 µM | inactive | inactive | inactive | – | – | – | – | – | – | – |
| O=S(=O)(c1ccccc1)N1CCC2(CC1)CN(Cc1nccs1)C2 | > 11.4 µM | 11.1% | inactive | -29.2% | 9.77% | > 46 µM | inactive | inactive | inactive | – | – | – | – | – | – | – |
| COCC(=O)N1CCC2(CCCN(Cc3nccs3)C2)CC1 | > 11.4 µM | -21.8% | inactive | -25.4% | -1.77% | > 46 µM | inactive | inactive | inactive | – | – | – | – | – | – | – |
| O=C(c1cnccn1)N1CCC2(CC1)CN(Cc1nccs1)C2 | > 11.4 µM | -5.34% | inactive | -5.05% | -2.27% | > 46 µM | inactive | inactive | inactive | – | – | – | – | – | – | – |
| Cc1noc(C)c1C(=O)N1CCC[C@@]2(CCN(Cc3ccc(C#N)cc3)C2)C1 | > 11.4 µM | -6.54% | inactive | 17.1% | 6.11% | > 46 µM | inactive | inactive | inactive | inactive | inactive | inactive | inactive | – | – | – |
| O=C(c1cnccn1)N1CCC2(CCCN(c3ncccn3)C2)CC1 | > 11.4 µM | -8.6% | inactive | 13.2% | -0.387% | > 46 µM | inactive | inactive | inactive | – | – | – | – | – | – | – |
| O=C(c1cnccn1)N1CCC2(CC1)CCN(c1ccccc1)CC2 | > 11.4 µM | -3.01% | inactive | 9.49% | -24.3% | > 46 µM | inactive | inactive | inactive | – | inactive | – | – | – | – | – |
| COc1ccc(-n2c(=O)c(-c3ccc(Cl)cc3)nc3cncnc32)cc1 | > 11.4 µM | -19.6% | 5.01 µM (active) | -2.56% | -6.47% | > 46 µM | inactive | – | inactive | – | – | – | – | inactive | – | > 9.22 µM |
| CS(=O)(=O)N1CCC[C@@]2(CCN(c3ncccn3)C2)C1 | > 11.4 µM | -9.3% | inactive | 16.2% | -19.8% | > 46 µM | inactive | inactive | inactive | – | – | – | – | – | – | – |
